PubChem BioAssay (Tox21)
Results filed as inconclusive are left out. The source made the active and inactive calls. Unless noted, calls follow the shape of the full dose curve.

Assays:
[1] = qHTS assay to identify small molecule antagonists of the sonic hedgehog signaling (Shh) pathway (AID 1259369); also: nearly all actives have a fitted effect of over 45% in size; also: potency is read from the fitted curve at half-maximal effect
How it was run: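 NIH/3T3 stable Gli1-Luc clone, 2,000 cells/well, 4hr settle; cpd + conditioned medium 24hr; Luc reagent 30min RT; luminescence.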

[2] = biological target: Estrogen receptor beta (Homo sapiens) (UniProt Q92731); experiment: qHTS assay to identify small molecule antagonists of the estrogen receptor beta (ER-beta) signaling pathway (AID 1259378; active = well fitted inhibition curve with a large enough effect in the signal ratio in the repeat runs, not every such curve was filed as active; the % refers to the signal ratio)
How it was run: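 Antagonist mode: compounds added to beta-lactamase reporter HEK293T ER-beta-UAS cells stimulated with E2 (1nM final), 16 hr at 37C. LiveBLAzer B/G FRET substrate, 2 hours room temperature, fluorescence read-out.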

[3] = qHTS assay to identify small molecule antagonists of the estrogen receptor beta (ER-beta) signaling pathway - cell viability counter screen (AID 1259382; active = well fitted curve in the direction sought with a large enough effect in the repeat runs; an effect the other way counts as inactive or inconclusive;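 also: HEK293T cells carrying ER-beta-UAS-bla reporter stimulated with estradiol; series mostly up to about 92 µM; nearly all actives have a fitted effect of over 55% in size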)
How it was run: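 Readout: luminescence, CellTiter-Glo, same wells as bla assay. System: ER-beta-UAS-bla GripTite HEK293T, 2% charcoal-stripped FBS. Exposure: compounds plus 1nM 17-beta-estradiol, 16 hr, 37C.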

[4] = biological target: Estrogen receptor (Homo sapiens) (UniProt P03372); experiment: qHTS assay to identify small molecule agonists of the estrogen receptor alpha (ER-alpha) signaling pathway in the presence of an antagonist (AID 1259383); also: nearly all actives have a fitted effect of over 15% in size; also: potency is read from the fitted curve at half-maximal effect; as to activation: top concentration of the series differs between compounds
How it was run: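 Quantitative HTS confirmation: compounds titrated at 15 concentrations onto estrogen-deprived VM7Luc4E2 cells carrying a four-ERE luciferase construct, with ICI-182,780 present at 10.0nM final. Signal is luminescence after 22hr exposure.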

[5] = qHTS assay to identify small molecule agonists or antagonists of the thyroid stimulating hormone receptor (TSHR) signaling pathway - wild type cell line counter screen (AID 1259384)
How it was run: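 Counter screen in untransfected Hek293: compounds (15-point titration, triplicate) plus phosphodiesterase inhibitor Ro20-1724 added after 18 h plating; 30 min RT. Intracellular cAMP via competitive d2/cryptate immunoassay, 1 h incubation.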

[6] = biological target: Thyrotropin receptor (Homo sapiens) (UniProt P16473); experiment: qHTS assay to identify small molecule antagonists of the thyroid stimulating hormone receptor (TSHR) signaling pathway (AID 1259385); also: nearly all actives have a fitted effect of over 20% in size
How it was run: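 Antagonist mode: compound-treated TSHR-expressing HEK293 cells were stimulated with 1.5 ng/mL TSH (final) in presence of Ro20-1724 for 30 min at RT. HTRF cAMP detection after 1 h; each compound tested at 15 concentrations, triplicate.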

[7] = qHTS assay to identify small molecule agonists of the androgen receptor (AR) signaling pathway in the presence of an antagonist - cell viability counter screen (AID 1259379; active = well fitted curve in the direction sought with a large enough effect in the repeat runs; an effect the other way counts as inactive or inconclusive;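 also: MDA-kb2 human breast cancer cells carrying an MMTV luciferase reporter; series mostly up to about 92 µM; nearly all actives have a fitted effect of over 25% in size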)
How it was run: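 MDA-kb2 viability measured by CellTiter-Fluor fluorescence in the same wells as the luciferase signal; nilutamide 3.0uM final; 15-point compound titration; 16 hr at 37C.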

[8] = qHTS assay to identify small molecule agonists of the estrogen receptor beta (ER-beta) signaling pathway - cell viability counter screen (AID 1259380; active = well fitted curve in the direction sought with a large enough effect in the repeat runs; an effect the other way counts as inactive or inconclusive; also: nearly all actives have a fitted effect of over 30% in size; also: potency is read from the fitted curve at half-maximal effect)
How it was run: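 Measured: luminescence from CellTiter-Glo after 30 min at room temperature, added to wells already read for the LiveBLAzer FRET reporter (2 hr substrate); ER-beta-UAS-bla HEK293T cells had 16 hr compound treatment at 37C, 5% CO2.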

[9] = biological target: Estrogen receptor beta (Homo sapiens) (UniProt Q92731); experiment: qHTS assay to identify small molecule agonists of the estrogen receptor beta (ER-beta) signaling pathway (AID 1259377; active = well fitted activation curve with a large enough effect in the signal ratio in the repeat runs, not every such curve was filed as active; the % refers to the signal ratio)
How it was run: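 Screening used GripTite ER-beta-UAS-bla cells held in 2% charcoal-stripped FBS medium. After overnight (16 hr) compound incubation at 37C, beta-lactamase activity was detected with a FRET substrate by fluorescence.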

[10] = biological target: Androgen receptor (Homo sapiens) (UniProt P10275); experiment: qHTS assay to identify small molecule agonists of the androgen receptor (AR) signaling pathway in the presence of an antagonist (AID 1259381); also: nearly all actives have a fitted effect of over 15% in size; also: potency is read from the fitted curve at half-maximal effect
How it was run: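 Luminescent ONE-Glo read, 30min at room temperature, follows 16hr compound exposure (15 concentrations) of MDA-kb2 cells at 37C, 0% CO2, with nilutamide added at 3.0uM final.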
% is scaled to controls: 0 for no effect and ±100 for the full control effect.

Chain of Estrogen receptor beta (Homo sapiens) (Q92731 whole entry, looked up): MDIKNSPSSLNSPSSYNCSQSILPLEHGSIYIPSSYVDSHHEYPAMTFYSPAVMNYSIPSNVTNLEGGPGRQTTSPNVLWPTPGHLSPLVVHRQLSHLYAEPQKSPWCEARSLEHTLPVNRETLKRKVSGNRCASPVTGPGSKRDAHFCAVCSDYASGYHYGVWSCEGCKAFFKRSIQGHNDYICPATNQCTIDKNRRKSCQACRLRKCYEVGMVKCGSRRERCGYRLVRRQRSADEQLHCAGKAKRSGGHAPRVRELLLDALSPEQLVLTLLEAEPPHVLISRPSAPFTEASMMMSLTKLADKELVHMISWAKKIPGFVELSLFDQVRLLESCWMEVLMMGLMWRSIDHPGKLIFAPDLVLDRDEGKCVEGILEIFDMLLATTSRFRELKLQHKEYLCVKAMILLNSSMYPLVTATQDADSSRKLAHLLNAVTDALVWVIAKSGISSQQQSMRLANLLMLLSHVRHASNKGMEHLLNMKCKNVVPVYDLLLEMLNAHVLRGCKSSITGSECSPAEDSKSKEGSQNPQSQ
Chain of Thyrotropin receptor (Homo sapiens) (P16473 whole entry, looked up): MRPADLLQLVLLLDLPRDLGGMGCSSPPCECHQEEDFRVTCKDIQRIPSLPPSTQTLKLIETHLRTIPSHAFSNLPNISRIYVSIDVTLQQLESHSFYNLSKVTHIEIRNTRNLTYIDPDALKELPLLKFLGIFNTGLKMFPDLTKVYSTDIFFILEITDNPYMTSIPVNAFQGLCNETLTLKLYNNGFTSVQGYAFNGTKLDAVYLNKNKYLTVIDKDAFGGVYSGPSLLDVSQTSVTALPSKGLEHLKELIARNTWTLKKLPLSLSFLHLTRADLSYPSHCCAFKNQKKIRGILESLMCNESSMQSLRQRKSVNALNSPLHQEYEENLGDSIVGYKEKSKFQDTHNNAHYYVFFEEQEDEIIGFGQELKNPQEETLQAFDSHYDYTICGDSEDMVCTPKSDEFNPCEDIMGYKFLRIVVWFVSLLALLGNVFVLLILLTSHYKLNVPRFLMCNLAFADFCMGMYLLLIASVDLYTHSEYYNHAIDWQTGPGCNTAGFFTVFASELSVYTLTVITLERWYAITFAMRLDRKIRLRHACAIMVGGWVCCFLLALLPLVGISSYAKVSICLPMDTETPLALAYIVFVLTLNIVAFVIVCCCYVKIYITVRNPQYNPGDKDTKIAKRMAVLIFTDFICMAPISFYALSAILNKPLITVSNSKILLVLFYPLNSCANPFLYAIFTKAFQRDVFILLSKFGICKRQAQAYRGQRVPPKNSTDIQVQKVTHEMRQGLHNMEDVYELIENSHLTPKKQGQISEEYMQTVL
Chain of Estrogen receptor (Homo sapiens) (P03372 whole entry, looked up): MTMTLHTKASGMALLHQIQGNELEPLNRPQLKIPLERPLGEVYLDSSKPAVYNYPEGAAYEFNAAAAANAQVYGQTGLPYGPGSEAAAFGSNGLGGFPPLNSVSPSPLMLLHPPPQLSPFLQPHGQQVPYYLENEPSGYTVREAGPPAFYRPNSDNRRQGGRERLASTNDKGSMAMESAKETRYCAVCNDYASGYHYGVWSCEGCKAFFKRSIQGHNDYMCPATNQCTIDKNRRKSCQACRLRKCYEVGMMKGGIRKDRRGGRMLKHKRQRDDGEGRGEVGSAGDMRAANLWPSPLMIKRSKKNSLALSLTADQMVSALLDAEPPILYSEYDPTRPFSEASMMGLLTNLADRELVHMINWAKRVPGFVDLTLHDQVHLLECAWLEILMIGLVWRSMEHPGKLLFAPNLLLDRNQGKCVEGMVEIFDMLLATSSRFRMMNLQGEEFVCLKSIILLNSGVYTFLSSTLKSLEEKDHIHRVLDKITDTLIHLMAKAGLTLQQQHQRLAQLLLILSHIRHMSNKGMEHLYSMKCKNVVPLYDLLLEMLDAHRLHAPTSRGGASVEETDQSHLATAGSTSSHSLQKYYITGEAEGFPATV
Chain of Androgen receptor (Homo sapiens) (P10275 whole entry, looked up): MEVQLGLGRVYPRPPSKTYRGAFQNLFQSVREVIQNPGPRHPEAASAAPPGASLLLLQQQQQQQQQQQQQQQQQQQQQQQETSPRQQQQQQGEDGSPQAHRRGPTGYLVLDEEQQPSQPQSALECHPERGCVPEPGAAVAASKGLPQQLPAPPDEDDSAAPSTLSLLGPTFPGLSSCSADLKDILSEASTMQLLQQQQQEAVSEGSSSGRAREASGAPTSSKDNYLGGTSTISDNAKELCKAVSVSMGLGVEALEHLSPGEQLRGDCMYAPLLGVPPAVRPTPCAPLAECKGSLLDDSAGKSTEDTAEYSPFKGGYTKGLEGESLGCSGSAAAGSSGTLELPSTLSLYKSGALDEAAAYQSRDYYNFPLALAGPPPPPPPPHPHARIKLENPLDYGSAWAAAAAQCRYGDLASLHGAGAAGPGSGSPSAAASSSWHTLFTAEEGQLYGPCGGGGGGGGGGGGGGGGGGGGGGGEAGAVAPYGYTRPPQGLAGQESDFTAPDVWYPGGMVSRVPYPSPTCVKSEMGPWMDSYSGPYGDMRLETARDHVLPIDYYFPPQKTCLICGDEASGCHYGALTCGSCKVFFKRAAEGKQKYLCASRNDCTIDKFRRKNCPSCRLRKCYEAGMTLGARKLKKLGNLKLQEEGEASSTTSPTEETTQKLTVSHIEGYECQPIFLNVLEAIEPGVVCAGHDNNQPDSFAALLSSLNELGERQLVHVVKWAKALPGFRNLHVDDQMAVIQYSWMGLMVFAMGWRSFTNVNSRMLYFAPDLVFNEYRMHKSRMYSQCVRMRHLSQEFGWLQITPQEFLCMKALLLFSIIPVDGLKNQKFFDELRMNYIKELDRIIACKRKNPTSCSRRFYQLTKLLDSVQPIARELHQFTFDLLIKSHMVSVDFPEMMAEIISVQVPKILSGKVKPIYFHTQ

CCCCCCCOC(=O)CCC
inactive: Potency [1] | Potency [2] | outcome [3] | Potency [4] | outcome [5] | Potency [6]

C=C(C)C(=O)OCCOP(=O)(O)O
inactive: Potency [1] | Potency [2] | Potency [7] | Potency [8] | Potency [4] | outcome [5] | Potency [6]

CCC/C=C/CO
inactive: Potency [1] | Potency [2] | Potency [7] | Potency [8] | outcome [3] | Potency [4] | outcome [5] | Potency [6]

C=CCCCCCCCCO
inactive: Potency [1] | outcome [9] | outcome [3] | Potency [4] | outcome [5] | Potency [6]

CCCCNC(=S)NCCCC
inactive: Potency [1] | outcome [9] | Potency [7] | Potency [8] | Potency [4] | outcome [5] | Potency [6]

CC(C)C1=CC2=CC[C@@H]3[C@](C)(CCC[C@@]3(C)C(=O)O)[C@H]2CC1
inactive: Potency [1] | Potency [7] | outcome [3] | Potency [4]
active: Potency [8] 30.6 µM

CCCOCCC
inactive: Potency [1] | Potency [7] | Potency [8] | outcome [3] | Potency [4] | outcome [5] | Potency [6]

CCN(CC)C(=O)N(CC)CC
inactive: Potency [1] | Potency [7] | Potency [8] | outcome [3]

CCOc1ccc(NC(N)=O)cc1
inactive: Potency [1] | outcome [9] | Potency [2] | Potency [4] | outcome [5] | Potency [6]

CC1=C2[C@H](/C=C(\C)C(=O)O)CC[C@@H](C)[C@H]2CC1
active: Potency [1] 56.5 µM | Potency [8] 25.2 µM
inactive: outcome [9] | Potency [7] | Potency [10] | Potency [4] | outcome [5] | Potency [6]

Cc1ccc(C(C)C)cc1O
inactive: Potency [1] | Potency [2] | Potency [7] | Potency [8] | outcome [3] | outcome [5]

C[C@@H](N)C(=O)O
active: Potency [1] 21.1 µM
inactive: Potency [7] | Potency [8] | Potency [10] | outcome [3] | outcome [5] | Potency [6]

O=C(O[C@@H](C(=O)O)[C@@H](OC(=O)c1ccccc1)C(=O)O)c1ccccc1
inactive: Potency [1] | Potency [2] | Potency [7] | outcome [3] | Potency [4]

CCN(CCCc1ccccc1)CCCc1ccccc1
inactive: Potency [1] | outcome [9] | Potency [4] | outcome [5]

NCCCN1CCN(CCCN)CC1
inactive: Potency [1] | Potency [7] | Potency [8] | Potency [10] | Potency [4] | outcome [5] | Potency [6]

COC(C)CCO (stereo not drawn)
inactive: Potency [1] | Potency [7] | Potency [8] | Potency [10] | outcome [3] | outcome [5] | Potency [6]

CCCCCOc1ccc(C2SC(=O)NC2=O)cc1OCC (stereo not drawn)
active: Potency [8] 29.8 µM
inactive: Potency [1] | outcome [9] | Potency [7] | Potency [10] | Potency [4] | outcome [5] | Potency [6]

O=C(CC(=O)C(F)(F)F)c1ccccc1
active: Potency [4] 9.83 µM
inactive: Potency [1] | outcome [9] | Potency [7] | outcome [3] | outcome [5]

CCCOc1ccc2c(c1)CC[C@@H]1[C@@H]2CC[C@]2(C)C(OC)CC[C@@H]12 (stereo partly drawn)
inactive: Potency [1] | Potency [2] | Potency [7] | Potency [10] | outcome [3] | Potency [4] | outcome [5] | Potency [6]

CCN(O)CC
active: Potency [1] 11.9 µM
inactive: Potency [7] | Potency [8] | outcome [3]

CCCCN1C[C@H](O)[C@@H](O)[C@H](O)[C@H]1CO
inactive: Potency [1] | Potency [7] | Potency [8] | outcome [3] | Potency [4] | outcome [5] | Potency [6]

CCOC(=O)C(Br)c1ccccc1 (stereo not drawn)
inactive: Potency [1] | outcome [9] | Potency [2] | Potency [4] | outcome [5]

OCc1c2ccccc2cc2ccccc12
inactive: Potency [1] | Potency [2] | Potency [7] | outcome [3] | Potency [4] | outcome [5]

CC1(C)C(=O)N(Cl)C(=O)N1Br
inactive: Potency [1] | Potency [7] | Potency [8] | outcome [3]

O=c1[nH]c(=O)n([C@H]2C[C@H](O)[C@@H](CO)O2)cc1C(F)(F)F
inactive: Potency [1] | outcome [9] | Potency [7] | Potency [8] | outcome [3] | Potency [4] | outcome [5] | Potency [6]

OCCN(CCO)c1ccccc1
inactive: Potency [1] | Potency [2] | Potency [7] | Potency [8] | Potency [10] | outcome [3] | Potency [4]

CCCCC(=O)O[C@]1(C(=O)CO)[C@H](C)C[C@H]2[C@@H]3CCC4=CC(=O)C=C[C@]4(C)[C@@]3(F)[C@@H](O)C[C@@]21C
inactive: Potency [1] | Potency [7] | Potency [8] | outcome [3] | Potency [4] | outcome [5]

O=C1CCN(c2ccccc2)N1
active: Potency [8] 21.8 µM | Potency [10] 30.7 µM
inactive: Potency [1] | outcome [9] | Potency [7] | Potency [4] | outcome [5] | Potency [6]

NC(=O)NS(=O)(=O)c1ccc(Cl)cc1
inactive: Potency [1] | Potency [7] | Potency [8] | Potency [10] | outcome [3] | Potency [4] | outcome [5]

OCCN1CCN(CCO)CC1
inactive: Potency [1] | Potency [2] | Potency [7] | Potency [8] | outcome [5]

C[C@@H]1CN(c2c(F)c(F)c3c(=O)c(C(=O)O)cn(C4CC4)c3c2F)C[C@H](C)N1
inactive: activity change, negative = inhibition [1] 7.04% [at 19 µM] | activity change, negative = cytotoxicity [7] 1.23% [at 19 µM] | activity change, negative = cytotoxicity [8] -0.431% [at 19 µM] | Potency [10] | activity change, negative = cytotoxicity [3] 0.873% [at 19 µM] | activation [4] -0.582% [at 19 µM] | cAMP activity change [5] -0.3% [at 18.9 µM] | activity change, negative = inhibition [6] -7.61% [at 19 µM]

CCN(CC)CCNC(=O)COc1ccc(Cl)cc1
inactive: Potency [1] | Potency [7] | Potency [8] | outcome [3] | Potency [4] | outcome [5] | Potency [6]

Cc1cc2nc(N)sc2cc1C
active: Potency [8] 30.9 µM
inactive: Potency [1] | Potency [7] | Potency [10] | outcome [5] | Potency [6]

NS(=O)(=O)c1cc(-c2nn[nH]n2)c(NCc2cccs2)cc1Cl
inactive: Potency [1] | outcome [9] | Potency [7] | outcome [3] | Potency [4] | outcome [5]

C1CCOC1
inactive: Potency [1] | Potency [7] | Potency [8] | outcome [3] | outcome [5] | Potency [6]

Nc1ccc2ccccc2c1S(=O)(=O)O
inactive: Potency [1] | Potency [7] | outcome [3] | outcome [5]

CC(C)C[C@H](NC(=O)OCC1c2ccccc2-c2ccccc21)C(=O)O
inactive: Potency [1] | Potency [7] | outcome [5]
active: Potency [8] 61.1 µM

CC(C)=CCCC(C)CCOC=O (stereo not drawn)
inactive: outcome [3] | outcome [5]
active: Potency [1] 34.4 µM

COc1ccccc1OCC(O)COC(N)=O (stereo not drawn)
inactive: Potency [1] | Potency [7] | Potency [4] | outcome [5] | Potency [6]
